From the supplement of paper PMC8975748
Where a name gives a salt, the structure may show the parent alone.

tested on: Saccharomyces cerevisiae BY4741 SeMeCo community; test: z-score of subpopulation abundance vs DMSO median, subpopulation auxotrophic for HM; higher = larger share of this subpopulation than in DMSO controls; conditions: 10 µM; 24 h; SM minimal medium; subpopulation (auxotrophy): HM
Outline: (§1)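 Scoring was based on each subpopulation's abundance, expressed as a z-score against the vehicle-well median. A Saccharomyces cerevisiae BY4741 community with four plasmids, each restoring one auxotrophy and encoding a distinct fluorescent protein, was pre-grown overnight to OD600 1.0, diluted to 0.3, and added at 70 µl to 384-well plates acoustically predosed with library drugs (10 µM final). It then grew 24 h in minimal SM medium before paraformaldehyde fixation and automated confocal microscopy, with single-auxotroph fluorescent strains setting thresholds and autofluorescence correction.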

Row | Structure (SMILES) | z-score of subpopulation abundance
1 | CCC[S+]([O-])c1ccc2[nH]c(NC(=O)OC)nc2c1 (configuration not stated) [Albendazole Oxide] | 0.14
2 | O=C(O)CCCCCCCC(=O)O [Azelaic acid] | -0.04
3 | CN[C@H]1CC[C@@H](c2ccc(Cl)c(Cl)c2)c2ccccc21 [Sertraline HCl] | -0.87
4 | CN(C)CCCN1c2ccccc2Sc2ccccc21 [Promazine hydrochloride] | -0.18
5 | CC1(C)S[C@@H]2[C@H](NC(=O)[C@H](N)c3ccc(O)cc3)C(=O)N2[C@H]1C(=O)O [Amoxicillin trihydrate] | -0.15
6 | Fc1ccc([C@@H]2CCNC[C@H]2COc2ccc3c(c2)OCO3)cc1 [Paroxetine mesylate] | -0.77

tested on: Saccharomyces cerevisiae BY4741 SeMeCo community; test: z-score of subpopulation abundance vs DMSO median, subpopulation auxotrophic for HU; higher = larger share of this subpopulation than in DMSO controls; conditions: 10 µM; 24 h; SM minimal medium; subpopulation (auxotrophy): HU
Outline: as §1

Row | Structure (SMILES) | z-score of subpopulation abundance
7 | CCC[S+]([O-])c1ccc2[nH]c(NC(=O)OC)nc2c1 (configuration not stated) [Albendazole Oxide] | -0.21
8 | O=C(O)CCCCCCCC(=O)O [Azelaic acid] | 0.63
9 | CN(C)CCCN1c2ccccc2Sc2ccccc21 [Promazine hydrochloride] | -0.69
10 | CC1(C)S[C@@H]2[C@H](NC(=O)[C@H](N)c3ccc(O)cc3)C(=O)N2[C@H]1C(=O)O [Amoxicillin trihydrate] | 0.31
11 | Cc1cccc(N(C)C(=S)Oc2ccc3ccccc3c2)c1 [Tolnaftate] | -0.22
12 | COc1ccc2cc([C@H](C)C(=O)O)ccc2c1 [Naproxen] | -1.2
13 | Fc1ccc([C@@H]2CCNC[C@H]2COc2ccc3c(c2)OCO3)cc1 [Paroxetine mesylate] | -0.22

tested on: Saccharomyces cerevisiae BY4741 SeMeCo community; test: z-score of subpopulation abundance vs DMSO median, subpopulation auxotrophic for UM; higher = larger share of this subpopulation than in DMSO controls; conditions: 10 µM; 24 h; SM minimal medium; subpopulation (auxotrophy): UM
Outline: as §1

Row | Structure (SMILES) | z-score of subpopulation abundance
14 | CCC[S+]([O-])c1ccc2[nH]c(NC(=O)OC)nc2c1 (configuration not stated) [Albendazole Oxide] | 0.18
15 | O=C(O)C1=C(CSc2nnnn2CS(=O)(=O)O)CS[C@@H]2[C@H](NC(=O)[C@H](O)c3ccccc3)C(=O)N12 [Cefonicid sodium] | 0.3
16 | O=C(O)CCCCCCCC(=O)O [Azelaic acid] | -0.2
17 | CN[C@H]1CC[C@@H](c2ccc(Cl)c(Cl)c2)c2ccccc21 [Sertraline HCl] | -0.56
18 | CN(C)CCCN1c2ccccc2Sc2ccccc21 [Promazine hydrochloride] | -0.02
19 | CC1(C)S[C@@H]2[C@H](NC(=O)[C@H](N)c3ccc(O)cc3)C(=O)N2[C@H]1C(=O)O [Amoxicillin trihydrate] | 0.19
20 | Cc1cccc(N(C)C(=S)Oc2ccc3ccccc3c2)c1 [Tolnaftate] | -0.08
21 | COc1ccc2cc([C@H](C)C(=O)O)ccc2c1 [Naproxen] | -2.93
22 | Fc1ccc([C@@H]2CCNC[C@H]2COc2ccc3c(c2)OCO3)cc1 [Paroxetine mesylate] | 0.67
